Hits are enriched below; roughly 2.4% of the tested compounds scored in any of these assays.
Pol beta inh: inhibitors of human DNA polymerase beta; P06746; Pol beta primer extension/strand displacement, fluorescence kinetic; Potency, µM (series often up to 114 µM), without a hit: at the top dose activity change, negative = inhibition, hits mostly inhibitors; 1.3% of 340,000 active; AID 485314; further: on the % scale 0 is the no-effect control and ±100 the full control effect
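Values derive from four-parameter Hill fits of normalized kinetic data: reads at 0 and 10 min following addition of 50 nM substrate to 10 nM Pol beta preincubated 15 min with compound.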
TDP1 block: TDP1 (human) enzyme inhibition; recombinant TDP1, AlphaScreen DNA substrate cleavage; 0.28% of 350,000 active; Potency, µM (titrated, usually from 130 µM), without a hit: top-dose activity change, negative = inhibition, most hits filed as inhibitors; Q9NUW8; AID 485290; further: on the % scale 0 is the no-effect control and ±100 the full control effect; nearly all actives have a fitted effect of over 40% in size
Target sequence (Q9NUW8 whole entry, looked up): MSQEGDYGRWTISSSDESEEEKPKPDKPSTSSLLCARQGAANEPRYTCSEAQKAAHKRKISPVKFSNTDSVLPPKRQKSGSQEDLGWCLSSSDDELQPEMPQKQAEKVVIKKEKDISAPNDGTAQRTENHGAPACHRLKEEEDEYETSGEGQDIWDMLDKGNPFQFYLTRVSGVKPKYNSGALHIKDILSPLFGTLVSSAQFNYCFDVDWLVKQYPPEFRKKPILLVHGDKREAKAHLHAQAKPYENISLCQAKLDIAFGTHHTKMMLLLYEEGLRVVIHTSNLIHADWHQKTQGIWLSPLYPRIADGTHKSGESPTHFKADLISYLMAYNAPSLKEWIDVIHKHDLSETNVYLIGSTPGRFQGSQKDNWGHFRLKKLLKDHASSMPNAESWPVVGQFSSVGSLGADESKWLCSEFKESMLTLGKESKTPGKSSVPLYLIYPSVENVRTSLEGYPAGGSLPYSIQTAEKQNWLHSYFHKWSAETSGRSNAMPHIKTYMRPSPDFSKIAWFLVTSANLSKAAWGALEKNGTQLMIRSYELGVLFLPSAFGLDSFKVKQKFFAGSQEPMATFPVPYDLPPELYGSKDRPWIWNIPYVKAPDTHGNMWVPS
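Tdp1 1 nM final; 15 min RT w/ cpd; substrate 15 nM, 5 min; beads 10 ug/ml, 10 min; AlphaScreen read. Neg ctrl: no enzyme.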
Pol iota inh: inhibitors of human DNA polymerase iota; Q9UNA4; Pol iota fluorescent replication assay, 10 min; Potency, µM (top dose mostly 115 µM), for inactives: at the highest dose activity, negative = inhibition, hits mostly inhibitors; 1% of 390,000 active; AID 588590
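Fluorescent replication assay read twice, at 0 min and 10 min after adding 50 nM (final) substrate. Enzyme (10 nM) and compounds were first incubated 15 min at room temperature; enzyme-free buffer wells were negative controls.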
Pol kappa inh-1: inhibitors of human DNA polymerase kappa. AID 588579. 0.53% of 400,000 active. Q9UBT6. Potency, µM (top dose mostly 107 µM), without a hit: top-dose activity, negative = inhibition, usual class: inhibitors. purified Pol kappa, fluorescent DNA synthesis assay, 10 min; further: on the % scale 0 is the no-effect control and ±100 the full control effect
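50 nM final substrate added after 15 min RT preincubation of 10 nM Pol kappa with compound; fluorescence read at 0 and 10 min.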
Pol eta inh-1: inhibitors of human DNA polymerase eta; 1.2% of 390,000 active; Q9Y253; recombinant Pol eta, fluorescent DNA replication assay; Potency, µM (titrated, usually from 114 µM), for inactives: at the highest dose activity change, negative = inhibition, actives largely listed as inhibitors; further: on the % scale 0 is the no-effect control and ±100 the full control effect
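Pol eta at 10 nM preincubated with compounds 15 min at room temperature; reaction started with fluorescent substrate (50 nM final) and read kinetically at 0 and 10 min.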
FEN1 inh-1: inhibitors of human flap endonuclease 1; P39748; Recombinant FEN1 flap cleavage, fluorescence, 15 min; Potency, µM (titrated, usually from 114 µM), inactives show top-dose activity change, negative = inhibition, actives largely listed as inhibitors; 0.35% of 390,000 active; further: on the % scale 0 is the no-effect control and ±100 the full control effect; nearly all actives have a fitted effect of over 65% in size
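With each library titrated from low to high concentration, compounds met 10 nM FEN1 for 15 min at room temperature before 50 nM substrate was added; readings at 0 and 15 min fed four-parameter Hill curve fits.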
PGK validate: blocks T. brucei phosphoglycerate kinase | shares compounds with Pol kappa inh-1 | 79% of 500 active | Potency, µM (top dose mostly 57.5 µM), without a hit: at the highest dose activity change, negative = inhibition, usual class: inhibitors | AID 686980 | TbPGK coupled GAPDH assay, Kinase-Glo luminescence; further: on the % scale 0 is the no-effect control and ±100 the full control effect; nearly all actives have a fitted effect of over 65% in size
Pol iota confirm: Inhibitors of human DNA polymerase iota, confirmation | shares compounds with Pol kappa inh-1 | Pol iota primer extension, TAMRA/BHQ fluorescence | Potency, µM, actives largely listed as inhibitors | 77% of 1,500 active | AID 720496
Pol kappa inh-2: Pol kappa (human) inhibition, cherry-pick confirmation. shares compounds with Pol eta inh-1. AID 720501. Potency, µM, usual class: inhibitors. 76% of 920 active. purified Pol-kappa, fluorescent strand-displacement substrate
Pol eta inh-2: confirmation of human DNA polymerase eta inhibitors. shares compounds with Pol eta inh-1. AID 720502. 64% of 2,600 active. Pol eta primer extension, TAMRA/BHQ fluorescence, 10 min. Potency, µM, most hits filed as inhibitors
FEN1 inh-2: FEN1 inhibition, cherry-pick retest | shares compounds with FEN1 inh-1 | FEN1 flap cleavage, TAMRA/BHQ2 fluorogenic DNA substrate | Potency, µM, actives largely listed as inhibitors | 79% of 880 active; further: nearly all actives have a fitted effect of over 60% in size
The depositor's hits bear a star; ? = inconclusive; . = not tested or not shown; [ ] = another dose, or the depositor's remark. The call rests on the fitted dose curve; in most records, active means well fitted curve in the direction sought with a large enough effect; inconclusive means small, poorly fitted or top-dose-only effect, or another doubt; inactive means no such curve, though single readings can be large; an effect the other way counts as inactive or inconclusive. Potency means the concentration at half of the fitted maximal effect.

SMILES	Pol beta inh	TDP1 block	Pol iota inh	Pol kappa inh-1	Pol eta inh-1	FEN1 inh-1	Pol iota confirm	Pol eta inh-2	FEN1 inh-2	others
N/C(=N\N=C/c1ccc(-c2ccc(O)c(C(=O)O)c2)o1)N[N+](=O)[O-]	3.5µM*	2.8µM*	3.5µM*	8.9µM*	4.5µM*	50µM*	3*	4.3*	.	PGK validate=6.5µM*;Pol kappa inh-2=3*
Cn1cccc1/C=C1/C(=O)NC(=S)N(Cc2ccc(F)cc2)C1=O	?	.	20µM*	?	13µM*	-23%	21*	11*	?
CCSC(=O)Cl	.	15%	.	.	.	.	.	.	.
COc1cccc2c1C(=O)c1c(O)c3c(c(O)c1C2=O)CC(O)(C(C)=NO)CC3OC1CC(N)C(O)C(C)O1 (stereo not drawn)	.	.	79µM*	?	18µM*	?	21*	43*	30*
CCCCOCC1CO1 (stereo not drawn)	.	-11%	.	.	.	.	.	.	.
CC(N)[C@H](O)c1ccc(O)c(O)c1 (stereo partly drawn)	1.8µM*	?	2.5µM*	3µM*	3.2µM*	14µM*	15*	38*	.
Cc1ccnc(-n2c(-c3ccco3)nc3ccccc3c2=O)c1	4%	5%	57%	1%	-11%	6%	.	.	.
CCOc1ccc(/C=C2/C(=O)NC(=O)N(CCc3ccc(F)cc3)C2=O)cc1	-6%	2%	-10%	-8%	-6%	-23%	.	.	.
Cc1ccc(N2C(=O)NC(=O)/C(=C/c3ccoc3)C2=O)cc1	?	3.2µM*	7.9µM*	22µM*	3.2µM*	35µM*	12*	17*	60*	PGK validate=0.92µM*
COc1ccc(C[C@@H]2c3cc(O)c(OC)cc3CCN2C)cc1O	5%	3%	64%	-17%	-14%	9%	.	.	.
COc1ccc(/C=N/N=C(/N)N[N+](=O)[O-])c(OC)c1	-3%	5%	4%	-14%	-8%	-4%	.	.	.
CN(C)[C@H]1C(=O)C(C(N)=O)=C(O)[C@]2(O)C(=O)C3=C(O)c4c(O)cccc4[C@@](C)(O)[C@H]3C[C@@H]12	.	?	.	-8%[12 µM]	.	.	.	.	.
O=c1c2ccccc2nc(-c2ccco2)n1-c1nccs1	-2%	8%	?	-36%	?	?	.	?	.
CCCCN1C(=O)/C(=C/C=C/c2ccco2)C(=O)NC1=S	3.5µM*	.	28µM*	18µM*	3.5µM*	25µM*	24*	17*	34*	PGK validate=13µM*
Cc1ccccc1N1C(=O)NC(=O)/C(=C/c2ccc(N3CCOCC3)o2)C1=O	?	6%	-19%	-4%	-8%	3%	.	.	.
COc1ccc(N2C(=O)/C(=C/c3ccc(C)o3)C(=O)NC2=S)c(OC)c1	40µM*	.	11µM*	50µM*	10µM*	?	47*	17*	.	Pol kappa inh-2=3.4*
CC1(C)OC(c2ccccc2)=C/C(=C/C=C2C(=O)NC(=S)NC2=O)O1	50µM*	12%	?	?	?	?	67*	76*	85*
CCCCOC(C)=O	.	13%	.	.	.	.	.	.	.
C=CCN1C(=O)NC(=O)/C(=C/c2ccoc2)C1=O	28µM*	2%	20µM*	45µM*	10µM*	?	21*	17*	.
CN1/C(=C\C=C2C(=O)NC(=S)NC2=O)C(C)(C)c2ccccc21	?	-1%	-9%	52%	79µM*	40µM*	?	85*	76*	Pol kappa inh-2=60*
N#C/C(=C\c1cccc(O)c1)C(=O)O	.	11%[56.1 µM]	.	-6%[60.1 µM]	.	.	.	.	.
COP(=O)(OC)C(Nc1ccc([N+](=O)[O-])cc1)c1ccccc1 (stereo not drawn)	20%	.	127%	-2%	1%	1%	.	.	.
Cc1cccc(N2C(=O)/C(=C/c3ccc(N4CCN(C)CC4)o3)C(=O)NC2=S)c1C	-2%	1%	?	?	20µM*	-15%	60*	30*	85*	Pol kappa inh-2=8.4*
O=C(O)Cn1cc(/C=C2\C(=O)NC(=O)N(Cc3ccco3)C2=O)c2ccccc21	10µM*	.	4.5µM*	20µM*	1.6µM*	79µM*	3.4*	4.8*	67*	PGK validate=8.2µM*
CCc1ccccc1N1C(=O)/C(=C/c2ccc(N3CCN(C)CC3)o2)C(=O)NC1=S	10%	-3%	11µM*	25µM*	8.9µM*	?	60*	9.5*	.
SMILES	Pol beta inh	TDP1 block	Pol iota inh	Pol kappa inh-1	Pol eta inh-1	FEN1 inh-1	Pol iota confirm	Pol eta inh-2	FEN1 inh-2	others
CN1CCc2nc3sc(C#N)c(N)c3c(-c3cccs3)c2C1	-21%	7%	20%	-11%	-2%	?	.	.	?
O=C(Nc1ccc2oc(-c3cccnc3)nc2c1)c1ccc(-c2cccc(Cl)c2)o1	?	.	-7%	-17%	71µM*	?	42*	76*	.
O=C1NC(=O)N(Cc2ccccc2)C(=O)/C1=C\c1ccco1	25µM*	-6%	?	28µM*	20µM*	45µM*	?	34*	76*
COc1ccc(CN2C(=O)NC(=O)/C(=C/c3ccoc3)C2=O)cc1	10µM*	.	10µM*	20µM*	20µM*	22µM*	19*	27*	76*	PGK validate=4.6µM*
C[N+](=O)[O-]	.	3%	.	.	.	.	.	.	.
C[n+]1c(-c2ccccc2)c2cc(N)ccc2c2ccc(N)cc21	25µM*	.	8.9µM*	25µM*	?	11µM*	17*	67*	9.5*	Pol kappa inh-2=2.4*
O=C1NC(=S)N(c2ccccc2F)C(=O)/C1=C\c1cccs1	5%	-6%	?	-10%	-3%	-6%	.	.	.
O=C1NC(=O)N(c2ccccc2)C(=O)/C1=C\C=C\c1ccccc1	?	3%	?	-11%	?	-1%	.	.	.
CSc1nc(N)c(N=Nc2ccc([As](=O)(O)O)cc2)c(=O)[nH]1	35µM*	-3%	8.9µM*	-24%	50µM*	8%	42*	76*	76*
Cc1cccc(N)c1C	.	9%	.	.	.	.	.	.	.

Screens from PubChem.
